Source: PubChem BioAssay
Active and inactive are the calls of the source.

The molecules below were run on XIP peptide (Xip251-270) binding (assay: small-molecule binders of XIP peptide, primary screen, biochemical, small-molecule microarray, fluorescence 635/667 nm, 0.1 µg/mL protein (AID 1182)). Conditions: fluorescent protein binding, 635 nm, higher = more signal, called active from +8 up or from −8 down.

Composite z-score, inactive:
CN(C)CCCNC(=O)[C@@H]1c2ccccc2C(=O)N(Cc2ccccc2)[C@H]1c1ccc(CO)cc1 0.0257
COc1ccc([Si](C)(C)[C@H]2[C@H](CC(=O)N3CCC[C@H]3CO)O[C@@]3(C(=O)N(Cc4cccc(N5C(=O)COc6ccccc65)c4)c4ccccc43)[C@@H]2C)cc1 0.422
C=CC[C@]1(C(=O)NCc2ccccc2)N=C(c2ccc(OCCCO)cc2)O[C@H]1c1ccccc1 1.55
COC(=O)[C@@]1(Cc2ccc(F)cc2)[C@H]2c3cc(C(=O)N(C)C)n(Cc4ccc(OC)c(OC)c4)c3C[C@H]2CN1C(=O)c1ccccc1 0.316
O=C(CS)NCCCCCNC(=O)[C@H]1C[C@H]2C(=O)N3CCC[C@H]3C(=O)N2[C@H]1c1cccc(OCCO)c1 0.81
Cn1cccc1C(O)C1C=CC2C(=O)NC(=O)C2N1Nc1ccccn1 (stereo unspecified) -0.262
O=C1O[C@@H](c2ccccc2)[C@@H](c2ccccc2)N2[C@@H](c3ccc(OCCO)cc3)[C@]3(C(=O)Nc4ccccc43)[C@@H](C(=O)N3CCN(c4ncccn4)CC3)[C@H]12 0.0629
COC(=O)c1c(CC[C@@H](CO)NC(=O)N[C@H](Cc2ccccc2)Cn2cc(-c3ccccc3N)nn2)oc(C(C)=O)c1C(=O)OC 0.0074
COC(=O)[C@@H]1N=C(c2ccc(OCCCO)cc2)O[C@@H]1c1ccccc1N=[N+]=[N-] 0.82
CCOC(=O)C1=CC[C@H]2C(=O)N(CC)C(=O)[C@@H]12 0.223
C=C(/C(=C/C[C@H](OC(C)=O)c1ccc(OCCO)cc1)c1cnc2ccccc2c1)C(C)C -0.18
N#Cc1ccc(NN2C(C(O)c3cc(C(F)(F)F)cc(C(F)(F)F)c3)C=CC3C(=O)N(c4ccccc4)C(=O)C32)cc1 (stereo unspecified) 1.67
COCCOC(=O)N1C(=O)[C@@]2(c3cc(C#CCNC(N)=O)ccc31)[C@H](c1ccccc1OCCO)N1[C@H](c3ccccc3)[C@H](c3ccccc3)OC(=O)[C@H]1[C@@H]2C(=O)N1CCN(c2ncccn2)CC1 0.521
CC(C)[Si]1(C(C)C)O[C@@H](c2ccccc2)c2cc(C3CC3)nc(-c3ccccc3)c21 -0.431
COc1ccc([Si](C)(C)[C@@H]2[C@@H](CC(=O)N3CCC[C@H]3CO)O[C@]3(C(=O)N(Cc4cccc(N5CCC5=O)c4)c4ccccc43)[C@H]2C)cc1 1.07
CN(C)c1ccc(C(O)C2C=CC3C(=O)N(c4ccccc4)C(=O)C3N2Nc2ccccc2F)cc1 (stereo unspecified) 0.324
CCCCCN1CC=CC23O[C@@H]4C=CCOC(=O)[C@@H]4[C@H]2C(=O)N(CCCCCCO)[C@@H]3C1=O (stereo partly specified) 0.282
CC(C)(C)OC(=O)CC[C@]1(C(N)=O)COC(c2ccc(OCCCO)cc2)=N1 2.48
CC(C)(C)OC(=O)CC[C@]1(C(=O)NCc2ccccc2)N=C(c2ccc(OCCCO)cc2)O[C@H]1c1ccccc1 0.124
COc1ccc(CCNC(=O)[C@@H]2c3ccccc3C(=O)N(c3ccc(C)cn3)[C@H]2c2ccc(CO)cc2)cc1 -1.02
CC1CC/C=C\[C@H]2OC34C=CCN(Cn5nnc6ccccc65)C(=O)[C@H]3N(CCO)C(=O)[C@@H]4C2C(=O)O1 (stereo partly specified) 0.711
C[N+](C)(C)CCCCCCNC(=O)[C@@H]1C[C@@H]2C(=O)N3CCC[C@H]3C(=O)N2[C@@H]1c1cccc(OCCO)c1 -0.113
CN1C(=O)[C@@]2(CCC(=O)OC(C)(C)C)N=C(c3ccc(OCCCO)cc3)O[C@H]2c2ccccc21 0.0792
COCC1=C2[C@@H](CCc3ccccc3)OB(O)C[C@@H]2n2c(=O)n(-c3ccccc3)c(=O)n2C1 -0.0712
CCCCC(=C=CC[C@H](O)c1ccccc1OCCO)C[C@H](O)COCc1ccccc1 1.03
COCCOC(=O)N1C(=O)[C@@]2(c3cc(C#CCNC(N)=O)ccc31)[C@H](c1ccc(O)cc1)N1[C@H](c3ccccc3)[C@H](c3ccccc3)OC(=O)[C@H]1[C@@H]2C(=O)N1CCCCCCC1 0.348
CC(C)NC(=O)[C@@H]1c2ccccc2C(=O)N(CC23CC4CC(CC(C4)C2)C3)[C@H]1c1ccc(CO)cc1 0.166
CCCC[C@@H]1C[C@H]1[C@@H](NS(=O)(=O)c1cccc2cccnc12)c1ccc(-c2ccccc2)cc1 -0.111
CC(C)N1CC=CC23O[C@@H]4C=CCCOC(=O)C4[C@H]2C(=O)N(CCCCCCO)[C@@H]3C1=O (stereo partly specified) -0.543
CC(C)=C1C(=O)C(c2ccccc2)=C2CN3C(=O)N(CCc4ccccc4)C(=O)[C@]3(Cc3ccc(F)cc3)[C@H]21 -0.391
CO[C@H]1O[C@H](CO)[C@@H](OC(=O)Nc2ccc(C#N)cc2)[C@H](OC(=O)c2cc3ccccc3[nH]2)[C@H]1OC(=O)c1cc2ccccc2[nH]1 2.37
[N-]=[N+]=NCc1ccccc1[C@@H]1OC(c2ccc(OCCCO)cc2)=N[C@]1(Cc1ccccc1)C(=O)N1CCOCC1 0.713
CC(C)c1ccc(NN2C(C(O)c3ccc4c(c3)OCO4)C=CC3C(=O)N(c4ccccc4)C(=O)C32)cc1 (stereo unspecified) 0.803
COCC(=C=CC[C@@H](O)c1ccccc1OCCO)CCO 0.291
CC(C)OC(=O)C=C1C[C@@H](c2ccc(C#N)cc2)O[C@@H](c2ccc(C#N)cc2)O1 1.1
CC(C)(C)N1CC=CC23O[C@@H]4C=CCCOC(=O)C4[C@H]2C(=O)N(CCCCCO)[C@@H]3C1=O (stereo partly specified) 0.615
